“And” between values parts separate entries of the source, which are not always exact repeats. Identical values can stand only once. About 2,000 (36%) of roughly 5,500 compounds were called active. About 18% were inconclusive and are not listed. No stated cut-off is given here; in the data, active means normalized growth mostly below about 0.91 (no sharp cut-off); inconclusive means no clear call, values can overlap the other calls; inactive means mostly above about 0.92. Some of the results follow.
Assay: chemical genetic growth profiling, strain panel (AID 1159580);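 further: tested at 20 µM; growth read once vehicle control cultures reached saturation at 30 °C; 1 = growth at the plate median or of vehicle wells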
Conditions: S. cerevisiae deletion strains, growth OD

Measured: normalized growth

CC1=C(C(=O)O)N2C(=O)[C@@H](NC(=O)[C@H](N)C3=CCC=CC3)C2SC1 (some centres not stated)
inactive: locus YAL013W, strain DEP1, stronger effect = lower value 1 | locus YAL021C, strain ccr4, stronger effect = lower value 1.01 | locus YAL026C, strain drs2, stronger effect = lower value 1.03 | locus YAL030W, strain snc1, stronger effect = lower value 1.03 | locus YBL061C, strain skt5, stronger effect = lower value 1.03 | locus YBR009C, strain hhf1, stronger effect = lower value 1.02 | locus YBR021W, strain FUR4, stronger effect = lower value 1.02 | locus YBR023C, strain chs3, stronger effect = lower value 1.02 | locus YBR171W, strain sec66, stronger effect = lower value 1.04 | locus YBR229C, strain ROT2, stronger effect = lower value 0.953 | locus YBR231C, strain swc5, stronger effect = lower value 1.04 | locus YBR279W, strain paf1, stronger effect = lower value 1.01 | locus YCL011C, strain gbp2, stronger effect = lower value 1.03 | locus YCL016C, strain dcc1, stronger effect = lower value 1.02 | locus YCL029C, strain bik1, stronger effect = lower value 0.998 | locus YCL061C, strain MRC1, stronger effect = lower value 1.02 | locus YCL069W, strain vba3, stronger effect = lower value 1.02 | locus YCR088W, strain abp1, stronger effect = lower value 1.02 | locus YDL005C, strain med2, stronger effect = lower value 1.03 | locus YDL035C, strain GPR1, stronger effect = lower value 0.965 | locus YDL040C, strain nat1, stronger effect = lower value 1.02 | locus YDL074C, strain BRE1, stronger effect = lower value 0.987 | locus YDL101C, strain DUN1, stronger effect = lower value 0.98 | locus YDL185W, strain tfp1, stronger effect = lower value 0.977 | locus YDL192W, strain arf1, stronger effect = lower value 0.989 | locus YDR001C, strain nth1, stronger effect = lower value 1.01 | locus YDR069C, strain doa4, stronger effect = lower value 1.02 | locus YDR101C, strain arx1, stronger effect = lower value 0.988 | locus YDR137W, strain rgp1, stronger effect = lower value 1.03 | locus YDR159W, strain sac3, stronger effect = lower value 1.04 | locus YDR162C, strain NBP2, stronger effect = lower value 0.951 | locus YDR195W, strain ref2 0.992 | locus YDR297W, strain sur2, stronger effect = lower value 1.02 | locus YDR318W, strain mcm21, stronger effect = lower value 1 | locus YDR334W, strain swr1, stronger effect = lower value 1.01 | locus YDR335W, strain msn5, stronger effect = lower value 1.02 | locus YDR388W, stronger effect = lower value 0.99 | locus YDR392W, strain spt3, stronger effect = lower value 1.03 | locus YDR502C, strain sam2, stronger effect = lower value 1.02 | locus YEL003W, strain gim4, stronger effect = lower value 1.02 | locus YEL037C, strain rad23, stronger effect = lower value 1.02 | locus YEL061C, strain CIN8 (second series), stronger effect = lower value 1.02 | locus YEL061C, strain CIN8, stronger effect = lower value 0.995 | locus YER015W, strain faa2, stronger effect = lower value 1 | locus YER016W, strain bim1, stronger effect = lower value 1.02 | locus YER110C, stronger effect = lower value 0.981 | locus YER111C, strain swi4, stronger effect = lower value 1.03 | locus YER155C, strain BEM2 (second series), stronger effect = lower value 1.03 | locus YER155C, strain BEM2, stronger effect = lower value 0.998 | locus YER167W, strain BCK2, stronger effect = lower value 0.989 | locus YFR010W, strain ubp6, stronger effect = lower value 1.03 | locus YGL078C, strain dbp3, stronger effect = lower value 0.993 | locus YGL086W, strain mad1, stronger effect = lower value 0.933 | locus YGL167C, strain pmr1, stronger effect = lower value 1.04 | locus YGL173C, strain kem1, stronger effect = lower value 1.03 | locus YGL227W, strain vid30, stronger effect = lower value 1.02 | locus YGL240W, strain doc1, stronger effect = lower value 1.03 | locus YGL248W, strain PDE1, stronger effect = lower value 1.01 | locus YGL253W, strain hxk2, stronger effect = lower value 1.03 | locus YGR135W, strain pre9, stronger effect = lower value 1.03 | locus YGR252W, strain gcn5, stronger effect = lower value 1.05 | locus YHR013C, strain ard1, stronger effect = lower value 1.05 | locus YHR027C, strain rpn1, stronger effect = lower value 1.02 | locus YHR030C, strain SLT2, stronger effect = lower value 0.994 and 0.964 | locus YHR079C, strain IRE1 (second series), stronger effect = lower value 1 | locus YHR079C, strain IRE1, stronger effect = lower value 0.956 | locus YHR094C, strain hxt1, stronger effect = lower value 0.983 | locus YHR129C, strain ARP1, stronger effect = lower value 0.988 | locus YHR142W, strain chs7, stronger effect = lower value 1.04 | locus YHR200W, strain rpn10, stronger effect = lower value 0.986 | locus YIL066C, strain RNR3, stronger effect = lower value 0.971 | locus YIL073C, strain SPO22, stronger effect = lower value 1.01 | locus YIL125W, strain kgd1, stronger effect = lower value 0.99 | locus YIR030C, strain dcg1, stronger effect = lower value 0.993 | locus YJL092W, strain hpr5, stronger effect = lower value 1.02 | locus YJL095W, strain BCK1 (second series), stronger effect = lower value 1.02 | locus YJL095W, strain BCK1, stronger effect = lower value 1.02 and 0.989 | locus YJL115W, strain asf1, stronger effect = lower value 1.03 | locus YJL129C, strain trk1, stronger effect = lower value 1.03 | locus YJL134W, strain LCB3, stronger effect = lower value 0.985 | locus YJL154C, strain vps35, stronger effect = lower value 1.01 | locus YJL164C, strain tpk1, stronger effect = lower value 1.02 | locus YJL166W, strain qcr8, stronger effect = lower value 1.02 | locus YJL168C, strain set2, stronger effect = lower value 0.994 | locus YJL187C, strain SWE1 (second series), stronger effect = lower value 0.996 | locus YJL187C, strain SWE1, stronger effect = lower value 1.03 | locus YJR043C, strain POL32, stronger effect = lower value 0.961

From PubChem BioAssay AID1159580 (chemical genetic matrix, 2015)
